Reference: PubChem BioAssay (Tox21)
Records with an inconclusive call do not appear. Active and inactive are the calls of the source. Unless noted, calls come from the whole dose curve; as a rule, active = well fitted curve in the direction sought with a large enough effect in the repeat runs; inconclusive = weak or mixed curves; inactive = no such curve, though single readings can be large; an effect the other way counts as inactive or inconclusive.

Key:
[1] = qHTS assay to identify small molecule agonists of the vitamin D receptor (VDR) signaling pathway - cell viability counter screen (AID 743224); note: series mostly up to about 63 µM; % is set by controls: 0 for no effect and ±100 for the full control effect; nearly all actives have a fitted effect of over 50% in size
Outline: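 Plated VDR-bla cells (4 h, 37C) received compound, incubated 16 h, then LiveBLAzer substrate 2 h RT; CellTiter-Glo added afterwards, luminescence read at 30 min.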

[2] = qHTS assay to identify small molecule antagonists of the vitamin D receptor (VDR) signaling pathway - cell viability counter screen (AID 743225); note: % is set by controls: 0 for no effect and ±100 for the full control effect; nearly all actives have a fitted effect of over 50% in size
Outline: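 Same-well multiplex: following 16 h treatment of HEK 293T cells carrying a UAS-driven beta-lactamase reporter with compound and agonist (3 nM final), and a 2 h FRET substrate step, CellTiter-Glo was added and luminescence read after 30 min.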

[3] = qHTS assay to identify small molecule agonists of the NFkB signaling pathway - cell viability counter screen (AID 1159515; calls by dose curve; note: series mostly up to about 61 µM; % is set by controls: 0 for no effect and ±100 for the full control effect; nearly all actives have a fitted effect of over 55% in size)
Outline: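 Using the same wells as the NFkB reporter read, ME-180 NFkB-bla cells given compounds for 5 hr were assessed for viability via CellTiter-Glo, with luminescence taken after a 30 min room-temperature incubation.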

[4] = qHTS assay to identify small molecule agonists of the endoplasmic reticulum stress response signaling pathway (AID 1159516; active = well fitted activation curve with a large enough effect in the signal ratio in the repeat runs, not every such curve was filed as active; the % refers to the signal ratio; note: % is set by controls: 0 for no effect and ±100 for the full control effect)
Outline: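 An ESRE-bla HeLa cell assay: compounds were pin-transferred from DMSO onto overnight-plated cells and left 5 hr at 37 C. Substrate was then loaded for 2 hr at room temperature before reading fluorescence at 460 nm and 530 nm.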

[5] = qHTS assay to identify small molecule agonists of the endoplasmic reticulum stress response signaling pathway - cell viability counter screen (AID 1159517; calls by dose curve;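 note: HeLa cells carrying an ER stress response element beta-lactamase reporter; series mostly up to about 61 µM; % is set by controls: 0 for no effect and ±100 for the full control effect; nearly all actives have a fitted effect of over 50% in size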)
Outline: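 Luminescence readout: CellTiter-Glo, 30 min RT, same wells as the ESRE-bla reporter read. HeLa ESRE-bla, 1,500 cells/well, o/n 37 C; cpd 5 hr 37 C/5% CO2.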

[6] = qHTS assay to identify small molecule antagonists of the retinoid-related orphan receptor gamma (ROR-gamma) signaling pathway - cell viability counter screen (AID 1159520); note: % is set by controls: 0 for no effect and ±100 for the full control effect; nearly all actives have a fitted effect of over 50% in size
Outline: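 Tet-on ROR gamma CHO cells (1,000/well) were plated 4 hr, given compounds in DMSO for 2 hr at 37 C, then induced with 1 uM final doxycycline for 16 hr. Viability was read as ATP by CellTiter-Glo luminescence after 30 min.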

[7] = target: Nuclear receptor ROR-gamma (Homo sapiens) (UniProt P51449); assay: qHTS assay to identify small molecule antagonists of the retinoid-related orphan receptor gamma (ROR-gamma) signaling pathway (AID 1159521)
Outline: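 Inducible-expression reporter assay: doxycycline (1 uM final) switched on RORγ in CHO cells bearing a ROR response element-luciferase construct, with test compounds present from 2 h beforehand. Decreased luminescence after 16 h defined antagonist activity.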

[8] = qHTS assay to identify small molecule agonists of the AP-1 signaling pathway - cell viability counter screen (AID 1159525; calls by dose curve; note: nearly all actives have a fitted effect of over 55% in size)
Outline: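 ME-180 AP-1-bla, 2500 cells/well, Opti-MEM + 0.5% dialyzed FBS; overnight 37 °C; cpd 15-pt titration, 5 h 37 °C; CellTiter-Glo 30 min RT; luminescence read; normalised to TOAB and DMSO controls.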

[9] = qHTS assay to identify small molecule agonists of the AP-1 signaling pathway (AID 1159526; calls by dose curve; note: % is set by controls: 0 for no effect and ±100 for the full control effect)
[10] = target: Retinoic acid receptor RXR-alpha (Homo sapiens) (UniProt P19793); assay: qHTS assay to identify small molecule agonists of the RXR signaling pathway (AID 1159527; calls by dose curve; note: nearly all actives have a fitted effect of over 35% in size; note: potency is the fitted concentration of half-maximal effect; for activation: % is set by controls: 0 for no effect and ±100 for the full control effect)
Outline: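 Compounds in DMSO were added to RXR-alpha-UAS-bla HEK 293T cells kept in 2% charcoal-stripped serum, and incubated 16 hr at 37 C with 5% CO2. Reporter signal came from a 2 hr B/G FRET substrate step.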

[11] = qHTS assay to identify small molecule agonists of the RXR signaling pathway - cell viability counter screen (AID 1159529)
Outline: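 Counter screen: CellTiter-Glo luminescence. Cells: RXR-alpha-UAS-bla HEK 293T. Medium: 2% charcoal-stripped FBS. Treatment: 16 h, 37 C. Reagent incubation: 30 min, RT.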

[12] = qHTS assay to identify small molecule antagonists of the retinoid acid receptor (RAR) signaling pathway - cell viability counter screen (AID 1159551); note: % is set by controls: 0 for no effect and ±100 for the full control effect; nearly all actives have a fitted effect of over 35% in size
Outline: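 Retinol-stimulated (1 uM final) C3RL4 cells, compound 6 h, 37 C; readout CellTiter-Glo luminescence (ATP) after 30 min RT incubation.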

[13] = qHTS assay to identify small molecule antagonists of the retinoic acid receptor (RAR) signaling pathway (AID 1159552)
Outline: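 Antagonism of retinol-induced RARE reporter activity was measured in C3RL4 cells. Exposure to compounds and 1 uM final retinol lasted 6 hr at 37 C, with luminescence as endpoint.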

[14] = qHTS assay to identify small molecule agonists of the retinoic acid receptor (RAR) signaling pathway (AID 1159553); note: % is set by controls: 0 for no effect and ±100 for the full control effect
Outline: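 Reporter readout comes from luciferase under RARE control in C3RL4 cells; compound exposure lasts 6 hr at 37 C in 5% CO2, and luminescence is recorded following a 30 min room-temperature incubation with reagent.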

[15] = qHTS assay to identify small molecule antagonists of the estrogen related receptor (ERR) signaling pathway from Tox21 library - cell viability counter screen (AID 1224834); note: % is set by controls: 0 for no effect and ±100 for the full control effect; nearly all actives have a fitted effect of over 30% in size
Outline: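 After 17.5 h of compound exposure at 37 C, ERR cells are incubated with CellTiter-Fluor for 30 min and fluorescence intensity serves as the viability measure.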

[16] = target: Luciferin 4-monooxygenase (Photinus pyralis) (UniProt P08659); assay: qHTS assay to identify small molecule inhibitors of firefly luciferase (AID 1224835); note: series mostly up to about 120 µM; % is set by controls: 0 for no effect and ±100 for the full control effect; nearly all actives have a fitted effect of over 25% in size
Outline: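 Quantitative HTS format; KM concentrations of both substrates. Purified P. pyralis FLuc activity quantified from luminescence images.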

[17] = qHTS assay to identify small molecule agonists of the constitutive androstane receptor (CAR) signaling pathway - cell viability counter screen (AID 1224836); note: series mostly up to about 92 µM; % is set by controls: 0 for no effect and ±100 for the full control effect; nearly all actives have a fitted effect of over 45% in size
Outline: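 Double-stable HepG2 hepatoma cells (hCAR plus CYP2B6-2.2kb) are treated for 23 h at 37 C with test compounds in 15-point concentration series. PK11195 at 0.75 uM final is co-added. Cell viability is quantified by CellTiter-Fluor.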

[18] = target: Nuclear receptor subfamily 1 group I member 3 (Homo sapiens) (UniProt Q14994); assay: qHTS assay to identify small molecule antagonists of the constitutive androstane receptor (CAR) signaling pathway (AID 1224838);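 note: HepG2 cells stably expressing hCAR with CYP2B6 luciferase reporter stimulated by CITCO; % is set by controls: 0 for no effect and ±100 for the full control effect; nearly all actives have a fitted effect of over 40% in size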
Outline: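 Cell line: HepG2 double-stable for hCAR and CYP2B6-2.2kb reporter. Agonist: CITCO, 50 nM final. Compounds: 15 concentrations, 24 h, 37 C. Detection: ONE-Glo luminescence.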

[19] = target: Nuclear receptor subfamily 1 group I member 3 (Homo sapiens) (UniProt Q14994); assay: qHTS assay to identify small molecule agonists of the constitutive androstane receptor (CAR) signaling pathway (AID 1224839);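 note: HepG2 cells stably carrying human CAR and a CYP2B6 luciferase reporter; series mostly up to about 92 µM; % is set by controls: 0 for no effect and ±100 for the full control effect; nearly all actives have a fitted effect of over 15% in size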
Outline: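 Readout: firefly luciferase luminescence via ONE-Glo. System: HepG2 double-stable for hCAR and CYP2B6-2.2kb. Conditions: 15-point compound titration, PK11195 at 0.75 uM final, 24 h incubation.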

[20] = qHTS assay to identify small molecule antagonists of the constitutive androstane receptor (CAR) signaling pathway - cell viability counter screen (AID 1224837); note: series mostly up to about 92 µM; % is set by controls: 0 for no effect and ±100 for the full control effect; nearly all actives have a fitted effect of over 45% in size
Outline: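 Counter screen run in HepG2-CYP2B6-hCAR cells: 4 hr settle, compound titration (15 concentrations) with 50 nM CITCO, 23 hr at 37 C/5% CO2, CellTiter-Fluor fluorescence.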

Chain of Retinoic acid receptor RXR-alpha (Homo sapiens) (P19793 whole entry, looked up): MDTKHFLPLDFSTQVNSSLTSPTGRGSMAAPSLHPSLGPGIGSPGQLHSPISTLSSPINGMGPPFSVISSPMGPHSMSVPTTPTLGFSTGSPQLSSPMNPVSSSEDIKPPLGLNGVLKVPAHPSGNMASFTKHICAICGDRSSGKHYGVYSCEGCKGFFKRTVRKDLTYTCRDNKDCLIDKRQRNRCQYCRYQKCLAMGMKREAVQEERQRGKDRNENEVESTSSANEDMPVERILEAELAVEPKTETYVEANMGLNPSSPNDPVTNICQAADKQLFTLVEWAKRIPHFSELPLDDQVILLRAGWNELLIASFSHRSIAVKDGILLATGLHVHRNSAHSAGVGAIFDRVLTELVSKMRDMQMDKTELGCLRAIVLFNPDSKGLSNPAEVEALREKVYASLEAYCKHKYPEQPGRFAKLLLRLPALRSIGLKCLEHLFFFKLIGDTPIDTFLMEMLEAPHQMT
Chain of Nuclear receptor subfamily 1 group I member 3 (Homo sapiens) (Q14994 whole entry, looked up): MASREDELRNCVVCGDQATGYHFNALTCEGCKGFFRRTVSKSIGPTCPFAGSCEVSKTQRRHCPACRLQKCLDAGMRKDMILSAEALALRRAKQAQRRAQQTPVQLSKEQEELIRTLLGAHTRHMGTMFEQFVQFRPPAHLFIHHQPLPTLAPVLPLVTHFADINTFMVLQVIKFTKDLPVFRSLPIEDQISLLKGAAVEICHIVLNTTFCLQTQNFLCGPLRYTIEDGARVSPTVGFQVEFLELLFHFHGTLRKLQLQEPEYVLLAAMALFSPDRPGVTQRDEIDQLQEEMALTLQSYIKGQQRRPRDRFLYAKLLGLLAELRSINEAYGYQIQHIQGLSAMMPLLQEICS
Chain of Luciferin 4-monooxygenase (Photinus pyralis) (P08659 whole entry, looked up): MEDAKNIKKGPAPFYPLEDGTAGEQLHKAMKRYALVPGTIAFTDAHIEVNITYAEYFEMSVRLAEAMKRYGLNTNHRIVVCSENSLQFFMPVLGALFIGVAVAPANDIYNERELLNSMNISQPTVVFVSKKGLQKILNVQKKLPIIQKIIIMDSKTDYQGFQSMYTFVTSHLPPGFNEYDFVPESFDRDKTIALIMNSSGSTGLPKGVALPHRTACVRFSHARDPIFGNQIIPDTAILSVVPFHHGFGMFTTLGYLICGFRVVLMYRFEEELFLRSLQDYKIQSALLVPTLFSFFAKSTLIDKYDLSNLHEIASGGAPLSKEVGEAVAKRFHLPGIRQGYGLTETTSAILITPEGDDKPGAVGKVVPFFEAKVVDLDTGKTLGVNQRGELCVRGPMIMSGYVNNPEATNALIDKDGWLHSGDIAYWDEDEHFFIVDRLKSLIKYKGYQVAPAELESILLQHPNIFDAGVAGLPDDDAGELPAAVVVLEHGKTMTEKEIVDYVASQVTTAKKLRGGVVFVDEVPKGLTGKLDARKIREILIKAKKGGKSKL

CNC(C)=O
inactive: outcome [1] | outcome [2] | outcome [3] | Potency [4] | outcome [5] | outcome [6] | outcome [7] | outcome [8] | Potency [9] | Potency [10] | Potency [11] | outcome [12] | outcome [13] | Potency [14] | outcome [15] | Potency [16] | outcome [17] | outcome [18] | Potency [19]

CCCCCC(CC)OC(=O)CCCOc1ccc(Cl)cc1Cl (stereo not given)
active: Potency [10] 4.35 µM
inactive: outcome [1] | outcome [2] | outcome [3] | Potency [4] | outcome [5] | outcome [6] | outcome [7] | outcome [8] | Potency [9] | Potency [11] | outcome [12] | outcome [13] | Potency [14] | Potency [16] | outcome [17]

CCN(CC)CC
inactive: outcome [1] | outcome [2] | outcome [3] | Potency [4] | outcome [5] | outcome [6] | outcome [7] | outcome [8] | Potency [9] | Potency [11] | outcome [12] | outcome [13] | Potency [14] | outcome [15] | Potency [16] | outcome [17] | outcome [20] | outcome [18] | Potency [19]

Cc1ccccc1OCC(=O)O
inactive: outcome [1] | outcome [2] | outcome [3] | Potency [4] | outcome [5] | outcome [6] | outcome [7] | outcome [8] | Potency [9] | Potency [10] | outcome [12] | outcome [13] | Potency [14] | outcome [15] | Potency [16] | outcome [17] | outcome [20] | Potency [19]

CC(CN1CC(=O)NC(=O)C1)N1CC(=O)NC(=O)C1 (stereo not given)
inactive: outcome [1] | outcome [2] | outcome [3] | Potency [4] | outcome [5] | outcome [6] | outcome [7] | outcome [8] | Potency [9] | Potency [10] | outcome [12] | outcome [13] | Potency [14] | outcome [15] | Potency [16] | outcome [17] | Potency [19]

C=CC(=O)OCCOCCOCC
inactive: outcome [1] | outcome [3] | Potency [4] | outcome [5] | outcome [6] | outcome [7] | outcome [8] | Potency [9] | Potency [11] | outcome [12] | outcome [13] | Potency [14] | Potency [16] | outcome [17] | outcome [20]

c1coc(Cn2cccc2)c1
inactive: outcome [1] | outcome [2] | outcome [3] | Potency [4] | outcome [5] | outcome [6] | outcome [7] | outcome [8] | Potency [9] | Potency [10] | outcome [12] | outcome [13] | Potency [14] | Potency [16] | outcome [17] | outcome [20] | outcome [18] | Potency [19]

COC(=O)c1ccc(C(=O)O)cc1
inactive: outcome [1] | outcome [2] | outcome [3] | Potency [4] | outcome [5] | outcome [6] | outcome [7] | outcome [8] | Potency [9] | Potency [10] | outcome [12] | outcome [13] | Potency [14] | outcome [15] | Potency [16] | outcome [17] | outcome [20]

CNCCc1ccccn1
inactive: outcome [1] | outcome [2] | outcome [3] | Potency [4] | outcome [5] | outcome [6] | outcome [7] | outcome [8] | Potency [9] | Potency [11] | outcome [12] | outcome [13] | Potency [14] | Potency [16] | outcome [17] | outcome [20]

CC(=O)Nc1ccc(OCCOCCOc2ccc(NC(C)=O)cc2)cc1
inactive: outcome [1] | outcome [2] | outcome [3] | Potency [4] | outcome [5] | outcome [6] | outcome [7] | outcome [8] | Potency [9] | Potency [11] | outcome [12] | outcome [13] | Potency [14] | outcome [15] | Potency [16] | outcome [17] | outcome [20] | outcome [18] | Potency [19]

C[C@@H]1CC[C@@]2(OC1)O[C@H]1C[C@H]3[C@@H]4CC[C@H]5C[C@@H](O)CC[C@]5(C)[C@H]4CC(=O)[C@]3(C)[C@H]1[C@@H]2C
inactive: activity change, negative = cytotoxicity [1] 4.49% [at 5.95 µM] | viability change, negative = cytotoxic [2] -3.49% [at 6.95 µM] | activity, negative = cytotoxic [3] 6.74% [at 6.95 µM] | activation [4] 3.05% [at 6.95 µM] | activity change, negative = cytotoxicity [5] -1.94% [at 6.95 µM] | activity, negative = cytotoxicity [6] 4% [at 8.39 µM] | activity change, negative = inhibition [7] 0.0168% [at 8.39 µM] | viability change, negative = cytotoxic [8] 2.16% [at 6.97 µM] | activation [9] -4.54% [at 6.97 µM] | activity change, negative = cytotoxicity [11] -0.0245% [at 6.97 µM] | activity change, negative = cytotoxicity [12] -1.39% [at 8.39 µM] | activity, negative = inhibition [13] -0.792% [at 8.39 µM] | activation [14] 0.12% [at 8.36 µM] | viability change, negative = cytotoxic [15] 0.595% [at 8.39 µM] | activity change, negative = inhibition [16] 8.12% [at 10.5 µM] | viability change, negative = cytotoxic [17] 0.858% [at 8.39 µM] | activity change, negative = cytotoxicity [20] 4.92% [at 8.39 µM] | activity, negative = inhibition [18] -17.4% [at 8.39 µM] | activation [19] 0.221% [at 8.39 µM]

N#Cc1cc(NC(=O)C(=O)O)c(Cl)c(NC(=O)C(=O)O)c1
inactive: outcome [1] | outcome [2] | outcome [3] | Potency [4] | outcome [5] | outcome [6] | outcome [7] | outcome [8] | Potency [9] | Potency [11] | outcome [12] | outcome [13] | Potency [14] | outcome [15] | Potency [16] | outcome [17] | outcome [20]

C=CC(=O)OCC[N+](C)(C)C
inactive: outcome [1] | outcome [2] | outcome [3] | Potency [4] | outcome [5] | outcome [6] | outcome [7] | outcome [8] | Potency [9] | Potency [11] | outcome [12] | outcome [13] | Potency [14] | outcome [15] | Potency [16] | outcome [17] | outcome [20]

NS(=O)(=O)c1cc2c(cc1C(F)(F)F)NCNS2(=O)=O
inactive: outcome [1] | outcome [3] | Potency [4] | outcome [5] | outcome [6] | outcome [7] | outcome [8] | Potency [9] | Potency [10] | outcome [12] | outcome [13] | Potency [14] | Potency [16] | outcome [17] | outcome [20]

CC1(C)CC(N)CC(C)(C)N1
inactive: outcome [1] | outcome [2] | outcome [3] | Potency [4] | outcome [5] | outcome [6] | outcome [7] | outcome [8] | Potency [9] | Potency [11] | outcome [12] | outcome [13] | Potency [14] | outcome [15] | Potency [16] | outcome [17] | outcome [20] | Potency [19]
